For test [1], the target named is Fibroblast growth factor receptor 4 (Homo sapiens) (UniProt P22455). Conditions: at 1 µM.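 Note: reported figure is the averaged percent inhibition of FGFR4, from the GSK PKIS kinase screening panel.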
The target in test [2] is Tyrosine-protein kinase Fgr (Homo sapiens) (UniProt P09769). The note with it: at 0.1 µM.
For test [3] the target is unchanged. The note with it: at 1 µM.
Test [4] has as its target Vascular endothelial growth factor receptor 1 (Homo sapiens) (UniProt P17948). The note with it: at 0.1 µM.
Test [5] has the same target. The note with it: at 1 µM.
In test [6] the target is Receptor-type tyrosine-protein kinase FLT3 (Homo sapiens) (UniProt P36888). The note with it: at 0.1 µM.
Test [7] shares this target. The note with it: at 1 µM.
Test [8] relates to T1, Receptor-type tyrosine-protein kinase FLT3 (Homo sapiens), P36888 [D835Y].
T1 sequence (whole entry): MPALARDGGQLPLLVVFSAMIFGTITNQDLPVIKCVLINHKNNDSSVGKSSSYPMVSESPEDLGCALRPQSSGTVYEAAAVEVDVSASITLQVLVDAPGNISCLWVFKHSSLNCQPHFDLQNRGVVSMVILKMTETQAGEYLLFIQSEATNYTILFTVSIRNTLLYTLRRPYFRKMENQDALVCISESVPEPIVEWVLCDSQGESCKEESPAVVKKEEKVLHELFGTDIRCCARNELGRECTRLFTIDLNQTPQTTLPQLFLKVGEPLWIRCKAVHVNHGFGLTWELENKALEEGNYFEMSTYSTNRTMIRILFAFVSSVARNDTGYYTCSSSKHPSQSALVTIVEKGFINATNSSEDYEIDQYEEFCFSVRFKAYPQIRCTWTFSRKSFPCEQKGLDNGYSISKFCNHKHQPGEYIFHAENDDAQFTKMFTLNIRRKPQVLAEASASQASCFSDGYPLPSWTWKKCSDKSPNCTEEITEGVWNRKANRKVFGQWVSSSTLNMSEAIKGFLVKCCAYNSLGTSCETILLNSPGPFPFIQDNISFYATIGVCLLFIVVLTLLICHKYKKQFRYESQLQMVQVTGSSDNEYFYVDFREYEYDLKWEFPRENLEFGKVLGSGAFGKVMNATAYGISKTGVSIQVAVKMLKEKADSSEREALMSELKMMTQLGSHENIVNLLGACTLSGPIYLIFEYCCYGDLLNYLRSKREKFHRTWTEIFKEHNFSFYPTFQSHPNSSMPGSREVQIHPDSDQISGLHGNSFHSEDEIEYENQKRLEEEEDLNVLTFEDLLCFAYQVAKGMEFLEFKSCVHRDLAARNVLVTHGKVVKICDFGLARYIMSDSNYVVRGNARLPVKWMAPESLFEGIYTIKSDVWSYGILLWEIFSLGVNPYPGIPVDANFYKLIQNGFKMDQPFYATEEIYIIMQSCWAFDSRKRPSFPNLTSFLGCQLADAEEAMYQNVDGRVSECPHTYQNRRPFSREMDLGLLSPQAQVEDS
Conditions: at 0.1 µM.

Test [9] concerns the target Non-receptor tyrosine-protein kinase TYK2 (Homo sapiens) (UniProt P29597). The note with it: at 1 µM.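 Note: values are mean percent inhibition of TYK2 kinase.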
The target in test [10] is T2, Tyrosine-protein kinase receptor TYRO3 (Homo sapiens) (UniProt Q06418).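 Note: reported percentages are averaged inhibition values of TYRO3 kinase activity.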
T2 sequence (whole entry): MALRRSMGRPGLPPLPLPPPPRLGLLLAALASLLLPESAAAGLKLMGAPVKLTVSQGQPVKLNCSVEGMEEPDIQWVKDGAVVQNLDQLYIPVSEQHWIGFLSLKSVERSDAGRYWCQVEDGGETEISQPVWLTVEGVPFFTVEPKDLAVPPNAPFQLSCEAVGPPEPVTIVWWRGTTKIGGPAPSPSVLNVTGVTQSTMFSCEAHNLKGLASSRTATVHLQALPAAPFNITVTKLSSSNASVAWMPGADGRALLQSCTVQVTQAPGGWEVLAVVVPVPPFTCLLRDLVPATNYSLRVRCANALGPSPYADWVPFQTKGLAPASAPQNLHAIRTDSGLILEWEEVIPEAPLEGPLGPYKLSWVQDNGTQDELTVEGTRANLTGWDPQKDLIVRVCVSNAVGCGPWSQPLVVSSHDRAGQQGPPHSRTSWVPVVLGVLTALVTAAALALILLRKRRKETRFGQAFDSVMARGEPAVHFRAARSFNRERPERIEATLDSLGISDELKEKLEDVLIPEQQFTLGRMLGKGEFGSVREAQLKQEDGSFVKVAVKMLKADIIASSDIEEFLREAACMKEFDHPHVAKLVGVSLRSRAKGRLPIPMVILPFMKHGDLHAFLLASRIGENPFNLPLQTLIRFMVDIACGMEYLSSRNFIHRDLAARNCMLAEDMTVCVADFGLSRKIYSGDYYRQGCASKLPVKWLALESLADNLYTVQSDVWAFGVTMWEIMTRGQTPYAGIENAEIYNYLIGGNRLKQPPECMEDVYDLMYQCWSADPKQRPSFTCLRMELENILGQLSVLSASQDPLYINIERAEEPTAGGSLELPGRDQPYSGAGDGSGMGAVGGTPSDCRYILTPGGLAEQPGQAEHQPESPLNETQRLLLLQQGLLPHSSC
The note with it: at 0.1 µM.

Molecules are shown by their SMILES.

Chain of Vascular endothelial growth factor receptor 1 (Homo sapiens) (P17948 whole entry): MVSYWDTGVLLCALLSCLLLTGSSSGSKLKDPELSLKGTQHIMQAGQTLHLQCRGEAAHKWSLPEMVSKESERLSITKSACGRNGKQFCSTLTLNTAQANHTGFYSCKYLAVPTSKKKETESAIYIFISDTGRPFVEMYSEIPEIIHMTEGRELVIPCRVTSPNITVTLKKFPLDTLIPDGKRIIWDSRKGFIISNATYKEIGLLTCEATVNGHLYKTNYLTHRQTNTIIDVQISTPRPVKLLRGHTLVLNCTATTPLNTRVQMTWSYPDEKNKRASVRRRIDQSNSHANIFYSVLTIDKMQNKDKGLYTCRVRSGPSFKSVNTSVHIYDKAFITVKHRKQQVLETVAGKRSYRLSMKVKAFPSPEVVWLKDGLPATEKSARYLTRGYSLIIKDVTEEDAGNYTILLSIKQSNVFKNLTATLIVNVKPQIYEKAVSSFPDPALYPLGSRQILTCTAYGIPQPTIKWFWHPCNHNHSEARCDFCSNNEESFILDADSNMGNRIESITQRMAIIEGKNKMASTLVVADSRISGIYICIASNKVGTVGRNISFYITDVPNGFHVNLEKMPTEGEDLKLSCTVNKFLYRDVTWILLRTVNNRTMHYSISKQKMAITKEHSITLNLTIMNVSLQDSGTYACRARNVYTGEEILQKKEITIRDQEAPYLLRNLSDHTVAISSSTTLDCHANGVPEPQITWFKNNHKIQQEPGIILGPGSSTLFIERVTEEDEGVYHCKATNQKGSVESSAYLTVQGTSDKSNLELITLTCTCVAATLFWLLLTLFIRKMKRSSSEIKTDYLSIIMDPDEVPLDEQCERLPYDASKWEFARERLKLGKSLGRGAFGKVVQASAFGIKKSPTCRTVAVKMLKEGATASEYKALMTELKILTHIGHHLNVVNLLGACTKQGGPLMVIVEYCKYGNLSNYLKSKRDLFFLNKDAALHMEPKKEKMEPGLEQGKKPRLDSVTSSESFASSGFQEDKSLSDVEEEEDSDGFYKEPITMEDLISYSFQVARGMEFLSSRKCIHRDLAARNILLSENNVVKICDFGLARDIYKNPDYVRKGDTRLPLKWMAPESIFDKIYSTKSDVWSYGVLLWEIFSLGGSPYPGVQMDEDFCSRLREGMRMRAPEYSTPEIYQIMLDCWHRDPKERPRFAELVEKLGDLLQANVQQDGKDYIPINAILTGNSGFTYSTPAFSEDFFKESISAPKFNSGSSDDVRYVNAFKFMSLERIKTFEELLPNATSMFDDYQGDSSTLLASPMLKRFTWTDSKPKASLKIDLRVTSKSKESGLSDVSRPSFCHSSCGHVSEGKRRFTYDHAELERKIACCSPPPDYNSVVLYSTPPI
Chain of Non-receptor tyrosine-protein kinase TYK2 (Homo sapiens) (P29597 whole entry): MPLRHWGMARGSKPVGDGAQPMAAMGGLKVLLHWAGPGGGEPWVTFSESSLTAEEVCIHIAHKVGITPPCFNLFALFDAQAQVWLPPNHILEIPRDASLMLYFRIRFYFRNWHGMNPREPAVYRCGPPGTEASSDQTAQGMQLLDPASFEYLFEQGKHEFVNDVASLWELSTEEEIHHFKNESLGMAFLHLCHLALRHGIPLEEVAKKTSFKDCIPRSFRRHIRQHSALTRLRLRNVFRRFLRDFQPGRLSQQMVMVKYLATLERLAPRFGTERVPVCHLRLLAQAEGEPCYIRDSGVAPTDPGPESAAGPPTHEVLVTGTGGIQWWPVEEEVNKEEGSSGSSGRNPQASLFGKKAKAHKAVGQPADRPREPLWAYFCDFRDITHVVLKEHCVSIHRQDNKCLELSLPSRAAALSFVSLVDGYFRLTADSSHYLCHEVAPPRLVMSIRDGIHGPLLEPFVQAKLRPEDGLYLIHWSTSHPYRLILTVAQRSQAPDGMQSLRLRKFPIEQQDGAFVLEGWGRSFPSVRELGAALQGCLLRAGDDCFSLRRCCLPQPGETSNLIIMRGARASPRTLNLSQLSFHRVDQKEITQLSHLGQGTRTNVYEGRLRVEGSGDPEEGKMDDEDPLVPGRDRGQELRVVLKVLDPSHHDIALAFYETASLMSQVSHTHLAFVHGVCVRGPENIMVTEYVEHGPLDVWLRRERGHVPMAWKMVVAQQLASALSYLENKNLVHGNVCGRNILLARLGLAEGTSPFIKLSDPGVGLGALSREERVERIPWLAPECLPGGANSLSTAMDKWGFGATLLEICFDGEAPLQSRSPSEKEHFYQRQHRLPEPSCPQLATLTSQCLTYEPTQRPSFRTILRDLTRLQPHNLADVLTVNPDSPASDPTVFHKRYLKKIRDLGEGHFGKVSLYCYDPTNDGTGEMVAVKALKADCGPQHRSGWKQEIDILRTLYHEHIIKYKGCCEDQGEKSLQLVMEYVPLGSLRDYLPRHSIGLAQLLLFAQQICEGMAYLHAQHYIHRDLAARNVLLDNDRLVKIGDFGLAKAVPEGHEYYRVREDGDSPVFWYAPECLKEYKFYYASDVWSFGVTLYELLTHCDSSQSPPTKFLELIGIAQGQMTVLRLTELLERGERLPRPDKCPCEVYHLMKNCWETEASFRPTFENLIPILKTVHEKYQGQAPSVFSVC
Chain of Fibroblast growth factor receptor 4 (Homo sapiens) (P22455 22-802 limits assumed): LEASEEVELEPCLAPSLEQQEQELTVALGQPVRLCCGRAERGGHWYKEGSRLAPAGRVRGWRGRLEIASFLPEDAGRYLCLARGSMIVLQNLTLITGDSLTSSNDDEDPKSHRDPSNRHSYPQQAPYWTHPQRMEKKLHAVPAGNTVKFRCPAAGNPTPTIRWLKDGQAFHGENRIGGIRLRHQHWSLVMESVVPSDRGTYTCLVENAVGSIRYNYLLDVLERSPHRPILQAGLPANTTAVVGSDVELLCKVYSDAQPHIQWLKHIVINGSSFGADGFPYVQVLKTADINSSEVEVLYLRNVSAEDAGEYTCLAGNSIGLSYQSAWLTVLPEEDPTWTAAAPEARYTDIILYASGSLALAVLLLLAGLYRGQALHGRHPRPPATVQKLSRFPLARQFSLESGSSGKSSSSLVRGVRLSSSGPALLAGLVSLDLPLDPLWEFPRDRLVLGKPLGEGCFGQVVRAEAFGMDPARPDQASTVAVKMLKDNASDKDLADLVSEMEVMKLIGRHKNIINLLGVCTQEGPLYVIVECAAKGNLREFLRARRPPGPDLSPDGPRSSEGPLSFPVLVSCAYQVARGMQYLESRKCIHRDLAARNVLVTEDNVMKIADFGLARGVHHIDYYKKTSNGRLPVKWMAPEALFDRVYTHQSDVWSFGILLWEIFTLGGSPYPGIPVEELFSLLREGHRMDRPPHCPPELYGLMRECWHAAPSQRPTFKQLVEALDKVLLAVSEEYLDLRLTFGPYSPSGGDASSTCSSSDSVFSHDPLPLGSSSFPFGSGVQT
Chain of Tyrosine-protein kinase Fgr (Homo sapiens) (P09769 2-529 limits assumed): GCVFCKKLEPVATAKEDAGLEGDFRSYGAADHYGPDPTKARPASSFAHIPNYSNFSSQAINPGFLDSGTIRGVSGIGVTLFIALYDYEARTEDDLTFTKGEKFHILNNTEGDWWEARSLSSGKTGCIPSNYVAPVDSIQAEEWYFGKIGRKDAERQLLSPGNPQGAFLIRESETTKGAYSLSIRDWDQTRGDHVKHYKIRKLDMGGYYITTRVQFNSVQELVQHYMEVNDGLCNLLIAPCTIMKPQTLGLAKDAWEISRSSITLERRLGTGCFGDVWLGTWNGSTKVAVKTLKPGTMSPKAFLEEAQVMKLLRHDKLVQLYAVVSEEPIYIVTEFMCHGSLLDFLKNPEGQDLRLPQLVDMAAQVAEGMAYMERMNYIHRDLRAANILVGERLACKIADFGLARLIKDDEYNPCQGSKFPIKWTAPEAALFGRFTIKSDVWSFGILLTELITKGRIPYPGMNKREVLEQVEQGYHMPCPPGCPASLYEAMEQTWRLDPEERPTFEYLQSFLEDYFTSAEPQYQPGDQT

As to `NS(=O)(=O)c1ccc(NC=C2C(=O)Nc3ccc4ncsc4c32)cc1`, the inhibition in test [1] came to 11.5%; in test [2] it was 6.25%; in [3], 36.2%; in test [4], 19.3%; in [5], 67.6%; in test [6], 47.7%. In addition, the inhibition in test [7] turned out to be 85.4%; in [8], 59.9%; in test [9], 63.6%; in [10], 8.88%.

With `O=C(Nc1ccc(Oc2ccc3[nH]c(NC(=O)c4ccco4)nc3c2)cc1)Nc1cc(C(F)(F)F)ccc1F`, the inhibition in test [1] was -2.3%; in [2], 1.62%; in test [3], 9.51%; in test [4] it was 23.6%; in test [5], 78.8%; in [6], 15%. Further, the inhibition is 70.7% in test [7], 1.75% in [8], -3.76% in [9] and 5.34% in test [10].

Take `Cc1ccc(Nc2ccnc(Nc3cccc(C(N)=O)c3)n2)cc1O`: the inhibition in test [1] was 3.08%; in test [2], 52.6%; in test [3] it was 72.8%; in test [4], 69.9%; in test [5] it was 97.8%; in [6], 18.8%. Also, the inhibition in [7] is 64.5%; in test [8], 30.1%; in [9], 16.9%; in test [10] it was 13.1%.

As for `COc1cc2ncnc(Nc3ccc4c(cnn4Cc4ccccc4)c3)c2cc1OC`, the inhibition in [1] is -0.35%; in test [2], 18.4%; in test [3] it was 44.2%; in test [4] it was 0.61%; in test [5], 3.06%; in test [6], 4.33%. Further, the inhibition is 5.83% in test [7], -2.99% in test [8], -3.38% in test [9] and 1.85% in [10].

For `Nc1ccc(C#Cc2cncnc2Nc2ccc(OCc3cccc(F)c3)c(Cl)c2)cc1`, the inhibition in [1] was 1.61%; in [2], 3.78%; in test [3], 4.78%; in test [4], 0.39%; in test [5], 1.35%; in test [6], 0.49%. Also, the inhibition in [7] was 2.64%; in test [8], 1.46%; in [9], -2.76%; in test [10], 2.47%.

Regarding `COc1cccc(-n2ncc3c(N/N=C/c4ccc(S(C)(=O)=O)cc4)ncnc32)c1`, the inhibition in test [1] was -1.16%; in [2] it was 28.5%; in [3] it was 64%; in test [4] it was 5.44%; in [5], 18.8%; in [6], 8.26%. Besides, the inhibition in [7] amounted to 27.9%; in test [8], 18.6%; in test [9], 1.37%; in test [10], 10.6%.

As for `COc1cccc(-n2ncc3c(N/N=C/c4ccc(C)cc4)ncnc32)c1`, the inhibition in test [1] was 1.93%; in test [2], 3.81%; in test [3], 18.9%; in [4], -0.93%; in test [5] it was 0.15%; in test [6], 0.84%. For the same compound, the inhibition in test [7] is 5.84%; in test [8], 2.71%; in test [9] it was -1.47%; in test [10] it was 1.83%.

For the compound `CN(C)C(=O)O[C@@H]1CN[C@@H](C#Cc2cc3ncnc(Nc4ccc(OCc5cccc(F)c5)c(Cl)c4)c3s2)C1`, the inhibition in test [1] was 0.26%; in test [2], 4.03%; in test [3], 8.75%; in [4], -0.77%; in test [5], 1.01%; in test [6] it was -1.89%. Besides, the inhibition in test [7] was -0.37%; in [8] it was -2.1%; in [9], 0.28%; in [10], -0.78%.

As to `NC(=O)c1cccc(Nc2nccc(Nc3cccc(F)c3)n2)c1`, the inhibition in test [1] stood at 1.79%; in [2] it was 5.52%; in [3] it was 30%; in test [4], 1.29%; in [5] it was 16.4%; in test [6] it was 3.08%. Also, the inhibition came to 16.5% in test [7], 1.55% in test [8], 32.4% in test [9] and 10.5% in [10].

As to `Nc1nccc(-c2c(-c3ccc(F)cc3)nn3cc(C(F)(F)F)ccc23)n1`, the inhibition in test [1] was 0.14%; in test [2], 2.64%; in [3], 4.08%; in [4], -2.26%; in [5], 0.63%; in test [6], 2.41%. In addition, the inhibition was -0.04% in [7], -7.47% in test [8], -2.71% in [9] and 0.03% in test [10].

Consider `NS(=O)(=O)c1ccc(-c2cc3ccncc3cc2OCc2ccccc2)cc1`, for which the inhibition in [1] was found to be 4.68%; in [2], 5.99%; in test [3], 4.64%; in test [4], 0.22%; in test [5], 2.57%; in test [6], 2.19%. Besides, the inhibition in test [7] is 2.5%; in test [8], -4.03%; in test [9] it was -0.94%; in test [10], 3.82%.

For the compound `COc1cc2ncn(-c3cc(OCc4ccccc4S(C)(=O)=O)c(C#N)s3)c2cc1OC`, the inhibition came out at 1.47% in test [1]; 15.2% in test [2]; 59.6% in test [3]; 3.31% in test [4]; 15.7% in [5]; 3.03% in [6]. Besides, the inhibition in [7] was 11.6%; in test [8] it was 5.25%; in test [9] it was 1.09%; in test [10], 4.94%.

For `N#Cc1c(NC(=O)c2ccccc2F)sc2c1CCCC2`, the inhibition in test [1] was -0.54%; in test [2], 1.26%; in test [3], 1.21%; in [4], -1.64%; in test [5] it was -1.09%; in test [6] it was 0.49%. Further, the inhibition was -1.06% in test [7], -2.89% in [8], 0.85% in test [9] and -1.29% in test [10].

In the case of `N#Cc1cccc(Nc2nccc(-c3cnn4ncccc34)n2)c1`, the inhibition in [1] was found to be 5.22%; in [2], 11.1%; in [3] it was 41.7%; in test [4] it was 8.37%; in [5], 28.3%; in [6] it was 18.5%. The inhibition came out at 68% in test [7], 7.57% in test [8], 11% in test [9] and 7.97% in test [10].

As for `O=C1Nc2ccccc2/C1=C/Nc1ccc2[nH]c(=O)[nH]c2c1`, the inhibition was found to be 11.4% in [1]; 11.3% in test [2]; 26.5% in test [3]; 11% in test [4]; 30.1% in [5]; 26.6% in [6]. In addition, the inhibition in [7] amounted to 74%; in [8], 17.5%; in [9], 18.7%; in [10], 5.57%.

As to `CN(C)CCCn1c(-c2nonc2N)nc2cnccc21`, the inhibition in test [1] worked out at 1.11%; in test [2], 1.37%; in [3], 2.22%; in test [4] it was 1.09%; in test [5] it was 2.77%; in test [6], 2.53%. For the same compound, the inhibition in test [7] was 1.85%; in test [8], -5.34%; in test [9], -2.04%; in [10], 1.74%.

The record behind these values is ChEMBL document CHEMBL1961873, “Compounds: GSK PKIS; Assays: Nanosyn kinase panel” (2012).
